The target in experiment [1] is Bile acid receptor (Homo sapiens) (UniProt Q96RI1). Nature of the experiment: qHTS assay for small molecule antagonists of farnesoid X receptor signaling (AID 588526). Further: on the % scale 0 is the no-effect control and ±100 the full control effect. A digest of the protocol: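 Antagonist mode: titrated compounds tested against chenodeoxycholic acid stimulation (normalized to 50 uM CDCA and DMSO) in GeneBLAzer HEK293T cells for 16 h. Beta-lactamase read by CCF4 fluorescence; IC50 from Hill fits.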

Experiment [2] addresses Glucocorticoid receptor (Homo sapiens) (UniProt P04150). Nature of the experiment: qHTS assay for small molecule agonists of glucocorticoid receptor signaling (AID 588532; active means well fitted curve in the direction sought with a large enough effect in the signal ratio, with a control signal flat; the % refers to the signal ratio;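 further: 100% = dexamethasone at 0.1 µM and 0% = DMSO only wells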). To be noted: HeLa MMTV-bla, beta-lactamase ratio, agonist, 18 h; stronger effect = higher value; percent of dexamethasone control, DMSO zero. An outline of the steps:
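HeLa GRE-bla reporter cells; 18 h compound exposure at 37 C; 2 h CCF4 loading at room temperature; fluorescence at 460 and 530 nm; EC50 by Hill equation.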

Experiment [3] shares this target. The experiment in a line: qHTS assay for small molecule antagonists of glucocorticoid receptor signaling (AID 588533; active means well fitted inhibition curve with a large enough effect in the signal ratio, with a control signal flat, not every such curve was filed as active; the % refers to the signal ratio; further: on the % scale 0 is the no-effect control and ±100 the full control effect). An outline of the steps: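 Antagonist-mode qHTS: compound titrations added to GRE-bla HeLa cells, then dexamethasone 2 nM final; 18 h, 37 C. CCF4 FRET fluorescence normalized to dexamethasone and DMSO; IC50 from Hill fit.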
In general terms: In qHTS, concentration-response curves come from the screen itself.

For experiment [4], the target named is Vitamin D3 receptor (Homo sapiens) (UniProt P11473). The experiment in a line: qHTS assay for small molecule antagonists of vitamin D receptor signaling (AID 588541).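 Further: receptor activated by calcitriol during compound treatment; series mostly up to about 77 µM; on the % scale 0 is the no-effect control and ±100 the full control effect.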 An outline of the steps: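 VDR-UAS-bla HEK293T cells in 2% charcoal-stripped FBS were stimulated with 1-alpha,25-dihydroxyvitamin D3 (3 nM final) plus compound for 16 h at 37 C. The beta-lactamase CCF4 readout was normalized to 50 nM agonist and DMSO, and Hill fits gave IC50.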

The target is the same in experiment [5]. The experiment in a line: qHTS assay for small molecule agonists of vitamin D receptor signaling (AID 588543).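 Further: 0% = DMSO basal and 100% = reference agonist control.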 An outline of the steps:
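GeneBLAzer VDR-UAS-bla HEK293T cells in 2% charcoal-stripped FBS medium were dosed with compound titrations for 16 h at 37 °C; CCF4 β-lactamase readout (405 nm ex, 460/530 nm em). EC50 and efficacy from Hill fits, normalized to 50 nM calcitriol (100%) and DMSO (0%).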

Experiment [6] is described as follows: qHTS assay for small molecule agonists of retinoid X receptor alpha signaling (AID 588544).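 On activation: 0% = DMSO basal wells and 100% = reference agonist.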 Conditions: HEK293T RXRa-UAS-bla, beta-lactamase reporter, 18 h; 530 nm emission.
The target of experiment [7] is Retinoic acid receptor RXR-alpha (Homo sapiens) (UniProt P19793). The experiment is described as above.
Experiment [8] has as its target Thyroid hormone receptor beta (Homo sapiens) (UniProt P10828). The experiment in a line: qHTS assay for small molecule agonists of thyroid hormone receptor beta signaling (AID 588545). An outline of the steps: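 In this cell-based screen, titrated compounds act on HEK 293 cells held in medium with 2% charcoal/dextran FBS, NEAA and pyruvate for 18 hrs at 37 C. Responses are expressed relative to T3 (10 nM) as 100% and basal DMSO as 0%.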

The target is the same in experiment [9]. Nature of the experiment: qHTS assay for small molecule antagonists of thyroid hormone receptor beta signaling (AID 588547; active means well fitted inhibition curve with a large enough effect in the signal ratio, with a control signal flat, not every such curve was filed as active; the % refers to the signal ratio;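 further: cells stimulated with 0.4 nM T3 agonist during compound exposure; series mostly up to about 77 µM; on the % scale 0 is the no-effect control and ±100 the full control effect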). Conditions: TR-UAS-bla HEK293, beta-lactamase ratio, antagonist mode, 18 h. A digest of the protocol:
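TR-UAS-bla GripTite HEK293 cells in 2% charcoal/dextran FBS medium; compounds 0.59 nM to 92 uM with T3 at 0.4nM final, 18 h at 37 C. Beta-lactamase read by CCF4 fluorescence (460/530 nm); Hill fits gave IC50 and efficacy.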

Experiment [10] deals with Voltage-gated inwardly rectifying potassium channel KCNH2 (Homo sapiens) (UniProt Q12809). Nature of the experiment: qHTS Assay for Small Molecule Inhibitors of the Human hERG Channel Activity (AID 588834; active means well fitted inhibition curve with a large enough effect;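 further: top concentration of the series differs between compounds; on the % scale 0 is the no-effect control and ±100 the full control effect; lower thallium flux fluorescence means stronger hERG block; nearly all actives have a fitted effect of over 50% in size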). A digest of the protocol:
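U2OS cells transduced with hERG via BacMam (MOI ~100), plated 2000/well, loaded with FluxOR thallium dye, compound ~10 min, then stimulation buffer; fluorescence decrease read kinetically; AC50 from Hill fits.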

Experiment [11] in a line: qHTS assay for small molecule activators of the p53 signaling pathway (AID 651743; active means well fitted activation curve with a large enough effect in the signal ratio, not every such curve was filed as active; the % refers to the signal ratio; further: series mostly up to about 92 µM; % of control where 0% means no effect). To be noted: HCT-116 p53RE-bla, beta-lactamase FRET ratio, 16 h; stronger effect = higher value. An outline of the steps: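 HCT-116 p53RE-bla, 4,000 cells/well; 5 h settle; cpd/DMSO 16 h, 37 C; LiveBLAzer B/G 2 h RT; fluorescence intensity.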
Experiment [12] addresses Peroxisome proliferator-activated receptor gamma (Homo sapiens) (UniProt P37231). Nature of the experiment: qHTS assay for small molecule agonists of peroxisome proliferator-activated receptor gamma signaling (AID 588536; active means well fitted curve in the direction sought with a large enough effect in the signal ratio, with a control signal flat, not every such curve was filed as active; the % refers to the signal ratio;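 further: 0% = DMSO basal wells and 100% = rosiglitazone at 2 µM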). An outline of the steps: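 Test agents, titrated, stimulated HEK293 UAS-bla cells overnight (16 h, 37 C). Substrate CCF4 was then added for two hours at room temperature before fluorescence reading.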

Experiment [13] in a line: qHTS assay for small molecule antagonists of retinoid X receptor alpha signaling (AID 588546; active means well fitted inhibition curve with a large enough effect in the signal ratio, with a control signal flat, not every such curve was filed as active; the % refers to the signal ratio). Conditions: HEK293T RXRa-UAS-bla, beta-lactamase ratio, antagonist mode; measured here: W530 green channel, cytotoxicity proxy. A digest of the protocol: (§1)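 Beta-lactamase reporter inhibition, read as CCF4 fluorescence ratio (ex 405, em 460/530 nm) after 2 h at RT. HEK293T UAS-bla cells, 2500/well, were stimulated with 9-cis-RA at 500 or 100 nM final alongside test compound for 18 h at 37 C.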

Experiment [14] deals with Retinoic acid receptor RXR-alpha (Homo sapiens) (UniProt P19793). The experiment is described as above. Conditions: HEK293T RXRa-UAS-bla, beta-lactamase ratio, antagonist mode. A digest of the protocol:
as §1

For experiment [15], the target named is Peroxisome proliferator-activated receptor gamma (Homo sapiens) (UniProt P37231). The experiment in a line: qHTS assay for small molecule antagonists of peroxisome proliferator-activated receptor gamma signaling (AID 588537; active means well fitted inhibition curve with a large enough effect in the signal ratio, with a control signal flat, not every such curve was filed as active; the % refers to the signal ratio;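 further: reporter cells co-stimulated with 50 nM rosiglitazone agonist during compound treatment; % of control where 0% means no effect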). A digest of the protocol: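 Step one: plate 3000 HEK293 UAS-bla cells per well in medium with 1% stripped serum and hold 6-6.5 h at 37 C. Step two: add compound and 50 nM agonist for 16 h. Step three: CCF4 loading, fluorescence read.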

Experiment [16] can be described thus: qHTS assay for small molecule activators of the nuclear factor-kappa B (NF-kB) signaling pathway (AID 651749; active means well fitted activation curve with a large enough effect in the signal ratio; the % refers to the signal ratio; further: series mostly up to about 77 µM; % of control where 0% means no effect). To be noted: NF-kB-bla ME-180 cells, beta-lactamase FRET ratio, 16 h; stronger effect = higher value. An outline of the steps: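 Incubation lasted 16 hr at 37C in 5% CO2 after 23 nL compound addition to ME-180 NF-kB-bla cells. Activation appears as beta-lactamase-mediated FRET loss.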

A short description of experiment [17]: qHTS assay for small molecule antagonists of peroxisome proliferator-activated receptor delta signaling (AID 588535; active means well fitted inhibition curve with a large enough effect in the signal ratio, with a control signal flat, not every such curve was filed as active; the % refers to the signal ratio;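 on max response: cells co-treated with a PPAR-delta agonist as stimulator during compound exposure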). To be noted: HEK293T PPARd-UAS-bla, beta-lactamase FRET ratio, 18 h; 460 nm channel. A digest of the protocol: (§2)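 Cells were seeded at 4000 per well in assay medium containing 2% charcoal/dextran FBS and held 5 hrs at 37 C. Compounds were then added for 18 hrs. CCF4 substrate was applied for 2 hrs at room temperature before fluorescence reading.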

The target in experiment [18] is Peroxisome proliferator-activated receptor delta (Homo sapiens) (UniProt Q03181). The description is as above. A digest of the protocol:
as §2

The nature of experiment [19]: qHTS assay for small molecule agonists of the antioxidant response element (ARE) signaling pathway (AID 651741; active means well fitted activation curve with a large enough effect in the signal ratio; the % refers to the signal ratio; further: potency means the concentration at half of the fitted maximal effect; on activation: % of control where 0% means no effect). A digest of the protocol: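 HepG2 ARE-bla cells plated at 2,000 cells/well and incubated 5 h at 37 C/5% CO2 received 23 nL compound in DMSO. After 16 h at 37 C, LiveBLAzer B/G FRET substrate was applied for 2 h at room temperature and fluorescence read.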

The source of these data is PubChem BioAssay (NCATS).

Structures are written as SMILES. Inconclusive results are not listed. Calls of active or inactive are those of the source. Unless noted, the call rests on the fitted dose curve.

Peroxisome proliferator-activated receptor gamma (Homo sapiens), sequence (P37231 whole entry, looked up): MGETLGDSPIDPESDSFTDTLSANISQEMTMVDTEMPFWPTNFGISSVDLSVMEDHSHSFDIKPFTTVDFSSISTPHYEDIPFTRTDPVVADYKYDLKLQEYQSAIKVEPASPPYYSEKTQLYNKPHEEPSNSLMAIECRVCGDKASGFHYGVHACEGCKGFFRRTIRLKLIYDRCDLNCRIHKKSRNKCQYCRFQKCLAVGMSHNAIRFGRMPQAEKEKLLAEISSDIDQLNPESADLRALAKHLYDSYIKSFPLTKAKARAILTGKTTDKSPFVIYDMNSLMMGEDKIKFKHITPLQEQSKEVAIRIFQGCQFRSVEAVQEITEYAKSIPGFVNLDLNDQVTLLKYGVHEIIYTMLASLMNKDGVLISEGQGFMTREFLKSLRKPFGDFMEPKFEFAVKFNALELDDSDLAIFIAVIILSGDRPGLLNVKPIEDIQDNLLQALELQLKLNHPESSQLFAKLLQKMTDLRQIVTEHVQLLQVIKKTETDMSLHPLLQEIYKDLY
Bile acid receptor (Homo sapiens), sequence (Q96RI1 whole entry, looked up): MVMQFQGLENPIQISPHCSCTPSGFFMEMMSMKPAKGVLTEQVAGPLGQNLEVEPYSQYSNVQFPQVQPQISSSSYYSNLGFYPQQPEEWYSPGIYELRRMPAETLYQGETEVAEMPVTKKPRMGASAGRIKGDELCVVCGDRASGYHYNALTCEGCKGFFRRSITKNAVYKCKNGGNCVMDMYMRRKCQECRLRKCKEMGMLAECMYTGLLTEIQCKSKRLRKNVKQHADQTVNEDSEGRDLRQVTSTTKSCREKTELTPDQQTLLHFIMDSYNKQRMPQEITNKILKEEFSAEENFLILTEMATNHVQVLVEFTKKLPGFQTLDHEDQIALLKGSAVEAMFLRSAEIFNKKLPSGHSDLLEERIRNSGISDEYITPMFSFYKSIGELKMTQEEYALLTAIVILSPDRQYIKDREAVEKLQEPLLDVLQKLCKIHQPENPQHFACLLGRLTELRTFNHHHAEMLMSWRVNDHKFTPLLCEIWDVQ
Voltage-gated inwardly rectifying potassium channel KCNH2 (Homo sapiens), sequence (Q12809 whole entry, looked up): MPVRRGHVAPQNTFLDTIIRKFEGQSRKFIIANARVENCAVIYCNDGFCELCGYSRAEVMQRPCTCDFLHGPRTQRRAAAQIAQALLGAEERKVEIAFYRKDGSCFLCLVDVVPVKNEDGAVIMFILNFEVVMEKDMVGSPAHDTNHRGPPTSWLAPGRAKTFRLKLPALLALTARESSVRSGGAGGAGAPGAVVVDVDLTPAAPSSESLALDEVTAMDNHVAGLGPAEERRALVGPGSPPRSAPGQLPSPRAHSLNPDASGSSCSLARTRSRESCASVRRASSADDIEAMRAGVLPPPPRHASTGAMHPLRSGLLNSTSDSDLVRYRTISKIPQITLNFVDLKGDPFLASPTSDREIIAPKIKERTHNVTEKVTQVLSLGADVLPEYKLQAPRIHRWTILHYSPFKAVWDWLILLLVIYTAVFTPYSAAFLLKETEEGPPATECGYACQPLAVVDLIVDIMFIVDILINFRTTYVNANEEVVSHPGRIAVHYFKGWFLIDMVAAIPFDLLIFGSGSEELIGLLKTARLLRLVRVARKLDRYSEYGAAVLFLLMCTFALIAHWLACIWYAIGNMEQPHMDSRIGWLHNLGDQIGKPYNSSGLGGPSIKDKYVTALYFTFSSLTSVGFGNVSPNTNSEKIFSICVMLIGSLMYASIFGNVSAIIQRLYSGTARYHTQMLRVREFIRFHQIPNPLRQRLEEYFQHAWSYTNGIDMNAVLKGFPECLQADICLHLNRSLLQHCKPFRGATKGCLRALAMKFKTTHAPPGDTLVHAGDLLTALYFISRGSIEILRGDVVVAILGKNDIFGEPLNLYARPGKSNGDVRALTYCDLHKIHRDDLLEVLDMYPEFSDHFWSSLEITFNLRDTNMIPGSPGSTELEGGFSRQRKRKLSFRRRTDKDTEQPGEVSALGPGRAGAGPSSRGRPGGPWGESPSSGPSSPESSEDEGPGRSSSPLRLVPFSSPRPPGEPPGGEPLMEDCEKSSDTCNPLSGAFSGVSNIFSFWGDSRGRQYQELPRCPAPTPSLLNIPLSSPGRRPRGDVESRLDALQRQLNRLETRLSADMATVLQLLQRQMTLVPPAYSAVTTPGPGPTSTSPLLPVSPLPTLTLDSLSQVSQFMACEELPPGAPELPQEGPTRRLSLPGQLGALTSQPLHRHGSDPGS
Peroxisome proliferator-activated receptor delta (Homo sapiens), sequence (Q03181 whole entry, looked up): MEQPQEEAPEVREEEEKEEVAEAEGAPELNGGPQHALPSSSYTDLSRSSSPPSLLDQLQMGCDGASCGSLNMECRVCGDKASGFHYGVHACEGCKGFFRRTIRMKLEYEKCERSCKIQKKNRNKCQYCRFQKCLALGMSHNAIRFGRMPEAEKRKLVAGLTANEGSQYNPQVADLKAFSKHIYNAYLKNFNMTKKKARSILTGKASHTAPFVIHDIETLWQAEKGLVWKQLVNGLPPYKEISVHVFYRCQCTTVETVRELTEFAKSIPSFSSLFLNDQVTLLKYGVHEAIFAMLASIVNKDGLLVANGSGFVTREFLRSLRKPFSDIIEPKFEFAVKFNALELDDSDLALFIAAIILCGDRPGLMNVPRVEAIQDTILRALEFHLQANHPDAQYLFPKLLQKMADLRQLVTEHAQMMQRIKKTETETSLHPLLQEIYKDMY
Thyroid hormone receptor beta (Homo sapiens), sequence (P10828 whole entry, looked up): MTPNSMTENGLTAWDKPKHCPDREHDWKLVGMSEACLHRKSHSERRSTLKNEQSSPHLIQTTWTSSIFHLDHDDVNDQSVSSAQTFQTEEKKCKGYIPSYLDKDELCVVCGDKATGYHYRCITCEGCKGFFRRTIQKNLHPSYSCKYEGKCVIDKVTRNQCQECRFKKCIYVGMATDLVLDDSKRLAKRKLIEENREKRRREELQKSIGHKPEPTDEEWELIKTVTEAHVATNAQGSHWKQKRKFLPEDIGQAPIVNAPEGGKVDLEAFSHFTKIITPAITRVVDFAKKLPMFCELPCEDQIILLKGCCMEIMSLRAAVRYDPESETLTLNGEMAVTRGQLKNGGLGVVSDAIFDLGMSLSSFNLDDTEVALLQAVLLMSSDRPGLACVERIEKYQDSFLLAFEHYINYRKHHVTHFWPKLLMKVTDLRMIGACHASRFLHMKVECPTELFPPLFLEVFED
Glucocorticoid receptor (Homo sapiens), sequence (P04150 whole entry, looked up): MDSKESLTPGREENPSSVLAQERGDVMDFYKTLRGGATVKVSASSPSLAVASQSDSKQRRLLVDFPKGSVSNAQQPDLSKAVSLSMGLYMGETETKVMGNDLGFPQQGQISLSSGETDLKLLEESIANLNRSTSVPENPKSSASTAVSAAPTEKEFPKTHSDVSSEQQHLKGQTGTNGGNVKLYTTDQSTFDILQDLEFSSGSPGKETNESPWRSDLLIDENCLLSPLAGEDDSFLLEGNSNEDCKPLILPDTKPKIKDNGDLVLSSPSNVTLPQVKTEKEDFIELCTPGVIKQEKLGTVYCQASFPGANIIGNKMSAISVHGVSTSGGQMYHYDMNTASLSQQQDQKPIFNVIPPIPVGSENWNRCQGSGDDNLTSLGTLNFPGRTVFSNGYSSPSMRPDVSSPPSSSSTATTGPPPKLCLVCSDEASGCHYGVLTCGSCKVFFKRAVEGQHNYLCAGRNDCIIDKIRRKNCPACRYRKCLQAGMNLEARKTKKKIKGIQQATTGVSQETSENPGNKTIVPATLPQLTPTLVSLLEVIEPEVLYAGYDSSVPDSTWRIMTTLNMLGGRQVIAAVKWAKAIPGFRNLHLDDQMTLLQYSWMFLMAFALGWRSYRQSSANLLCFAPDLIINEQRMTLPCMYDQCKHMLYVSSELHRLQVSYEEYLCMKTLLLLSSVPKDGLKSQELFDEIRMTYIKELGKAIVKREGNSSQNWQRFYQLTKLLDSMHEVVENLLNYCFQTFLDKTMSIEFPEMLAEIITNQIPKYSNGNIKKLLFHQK
Vitamin D3 receptor (Homo sapiens), sequence (P11473 whole entry, looked up): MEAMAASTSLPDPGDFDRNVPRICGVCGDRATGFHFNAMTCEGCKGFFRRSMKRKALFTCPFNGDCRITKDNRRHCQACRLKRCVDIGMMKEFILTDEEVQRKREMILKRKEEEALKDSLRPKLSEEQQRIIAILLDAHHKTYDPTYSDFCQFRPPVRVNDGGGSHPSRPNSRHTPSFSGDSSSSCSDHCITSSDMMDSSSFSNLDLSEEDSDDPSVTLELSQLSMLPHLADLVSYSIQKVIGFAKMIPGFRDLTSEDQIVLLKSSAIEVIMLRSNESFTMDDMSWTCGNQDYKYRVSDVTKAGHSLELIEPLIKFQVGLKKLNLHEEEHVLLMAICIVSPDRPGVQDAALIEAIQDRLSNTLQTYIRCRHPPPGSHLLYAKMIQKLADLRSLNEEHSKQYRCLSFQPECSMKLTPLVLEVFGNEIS
Retinoic acid receptor RXR-alpha (Homo sapiens), sequence (P19793 whole entry, looked up): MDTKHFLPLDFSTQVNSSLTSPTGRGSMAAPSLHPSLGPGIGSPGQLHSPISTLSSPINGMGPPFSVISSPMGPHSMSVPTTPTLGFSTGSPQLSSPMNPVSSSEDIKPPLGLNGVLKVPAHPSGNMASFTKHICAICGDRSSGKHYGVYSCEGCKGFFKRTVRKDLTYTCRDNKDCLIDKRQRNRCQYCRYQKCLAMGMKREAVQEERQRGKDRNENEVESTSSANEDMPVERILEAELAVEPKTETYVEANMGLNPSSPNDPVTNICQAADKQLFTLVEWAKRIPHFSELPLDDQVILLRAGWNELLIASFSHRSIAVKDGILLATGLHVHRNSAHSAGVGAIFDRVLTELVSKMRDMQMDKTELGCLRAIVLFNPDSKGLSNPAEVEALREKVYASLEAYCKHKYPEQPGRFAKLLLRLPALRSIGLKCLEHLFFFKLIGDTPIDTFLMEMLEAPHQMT

With `COc1cccc(N)c1`, the compound was classed as inactive in experiment [1], in experiment [3], in experiment [4], in experiment [5], in experiment [7] and in experiment [8]. The activation in experiment [2] was 1.73% (inactive); in experiment [11], -3.72% (inactive). The max response in experiment [6] is 15.1%. For the same compound, the activity change % (negative = inhibition) in experiment [9] is -9.05% (inactive). For the same compound, the Potency result in experiment [10] was “inactive”.
`O=Cc1ccc(CO)o1`: the result in experiment [1], in experiment [12], in experiment [4], in experiment [7] and in experiment [8] was inactive. The max response in [6] was -13.3%; in experiment [13], 0.176%; in experiment [14], 8.3% (inactive). Also, the activity change % (negative = inhibition) in experiment [9] was 7.62% (inactive). For the same compound, in [10], the Potency result was “inactive”. Also, in experiment [11], the activation is -2.06% (inactive).
Regarding `Nc1cccc(N)c1`, the outcome in experiment [1], in experiment [12], in [15], in experiment [4], in experiment [5] and in experiment [7] was inactive. Moreover, the call in experiment [8] was inactive. Further, the max response in experiment [6] was 0.0667%; in experiment [13], 1.75%; in experiment [14], -3.92% (inactive). The activity change % (negative = inhibition) in experiment [9] was -1.36% (inactive). Further, the Potency entry in [10] is “inactive”. Also, the figures for the activation in experiment [11] and in experiment [16] were -1.04% (inactive) and -0.628% (inactive), respectively.
In the case of `CNC(=O)c1ccccc1`, the result in experiment [1], in experiment [12], in experiment [15], in experiment [5] and in [7] was inactive. In addition, the activation was -1.59% (inactive) in [2], 1.09% (inactive) in [11] and -1.22% (inactive) in [16]. For the same compound, the max response in experiment [17] was 1.71%; in experiment [6] it was -5.28%; in experiment [13], -1.2%; in experiment [14] it was 15.4% (inactive). Moreover, the Potency result in [18], in [10] and in experiment [19] was “inactive” throughout. In addition, the activity change % (negative = inhibition) in [9] is -4.06% (inactive).
Take `CCCCN(CCO)CCCC`: the result in experiment [1], in experiment [12], in [15], in [4], in experiment [7] and in [8] was inactive. Moreover, the max response was 4.41% in experiment [17], -2.59% in experiment [6], -12.3% in [13] and 4.73% (inactive) in [14]. The Potency entry in experiment [18], in experiment [10] and in [19] was “inactive” throughout. For the same compound, in [9], the activity change % (negative = inhibition) is 22.2% (inactive).
On to `Nc1cc(Cl)c([N+](=O)[O-])cc1O`, for which the compound was classed as inactive in experiment [1], in experiment [3], in [4], in experiment [5], in experiment [7] and in [8]. For the same compound, the activation in experiment [2] is -1.56% (inactive); in [11] it was -0.259% (inactive); in experiment [16] it was 0.0071% (inactive). In addition, the max response is -11.8% in [6] and -8.58% in [13]. Further, in [9], the activity change % (negative = inhibition) is 14.2% (inactive). Besides, the Potency in [19] was 8.41 µM (active).
As for `Oc1c(Cl)ccc(Cl)c1Cl`, the outcome in experiment [1], in experiment [4], in experiment [5], in [7] and in [8] was inactive. In addition, the max response in experiment [6] is 2.14%; in experiment [13], 1.62%; in [14], 17.5% (inactive). In addition, the activity change % (negative = inhibition) in experiment [9] was 13.7% (inactive). Also, the Potency result in experiment [10] was “inactive”. The activation in experiment [11] is 1.05% (inactive).
On to `Nc1c(Cl)cc(Cl)cc1Cl`, for which the result in experiment [1], in [3], in [12], in experiment [15], in experiment [4] and in [5] was inactive. Moreover, the result in experiment [7] and in [8] was inactive. The max response in experiment [17] is 1.78%; in [6], -8.9%; in experiment [13] it was 1.94%; in [14] it was 4.53% (inactive). In addition, the Potency result in experiment [18] and in experiment [19] was “inactive” each time. In addition, the activity change % (negative = inhibition) in experiment [9] was 14.8% (inactive). In [11], the activation is -0.29% (inactive).
As for `CC(C)(C)OC=O`, the call in experiment [1], in [3], in experiment [12], in experiment [15], in experiment [4] and in experiment [5] was inactive. Further, the compound was classed as inactive in [7]. The max response in experiment [6] was -9.54%; in experiment [13], -10.7%; in experiment [14], 2.16% (inactive). The activity change % (negative = inhibition) in [9] was -8.86% (inactive). In addition, the Potency entry in experiment [10] and in experiment [19] was “inactive” in each case. Besides, the activation in [11] is -3.33% (inactive).
